# PubChem BioAssay AID623944 (Vanderbilt Specialized Chemistry Center, 2012)
# Calls of active or inactive are those of the source. The rule behind the calls is not given here.
# Assay: PubChem AID 623944
# Settings: Ricerca radioligand binding panel, % inhibition, at 10 µM, stronger effect = higher value
structure (smiles),measurement,setting,value
O=C(Nc1ccc(N(Cc2ccsc2)C(=O)Cn2nnc3ccccc32)cc1)C1CC1,inhibition,GABA-A flunitrazepam site inhibition,22%
same,inhibition,adenosine A3 binding inhibition,20%
same,inhibition,androgen receptor binding inhibition,42%
same,inhibition,,75% (inactive)
same,inhibition,cannabinoid CB1 binding inhibition,25%
same,inhibition,dopamine D2S binding inhibition,4%
same,inhibition,dopamine transporter binding inhibition,12%
same,inhibition,hERG binding inhibition,15%
same,inhibition,kappa opioid binding inhibition,20%
same,inhibition,muscarinic M1 binding inhibition,-7%
same,inhibition,norepinephrine transporter binding inhibition,18%
same,inhibition,serotonin transporter binding inhibition,-1%
same,inhibition,sigma receptor binding inhibition,42%
